From PubChem BioAssay
E coli growth-1: E. coli growth inhibition; OD600 absorbance (no concentration beside the values); AID 1053175; Escherichia coli growth, OD600, 23 h; stronger effect = lower value; hit rate 0.21% among 330,000;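 active means OD600 absorbance below the run mean of sample wells minus 3.6 SD, in any replicate, cut at about 0.56 in these data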
AddAB inh: less growth of phage-infected E. coli with AddAB | E. coli expressing H. pylori AddAB, absorbance growth | inhibition, % at 11.9 µM | hit rate 0.29% among 330,000; in the data active means inhibition above about 12%;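 further: 0% = vehicle wells of infected cells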
E coli growth-2: counter-screen for AddAB inhibitors: E. coli growth inhibition; E. coli V3065 growth, OD600 absorbance, 18 h; inhibition, % at 11.9 µM; hit rate 0.27% among 330,000; AID 449728;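 active means inhibition above the campaign's mean inhibition across all tested compounds plus 3 SD, cut at about 9.9% in these data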;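 further: uninfected addAB+ strain grown without phage in ampicillin broth; 0% = DMSO wells and 100% = ciprofloxacin 0.95 µg/ml wells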
phage Ecoli inh: E. coli growth loss with phage present | inhibition, % at 11.9 µM | hit rate 0.26% among 360,000 | growth absorbance; in the data active means inhibition above about 11%
Tat transport: blocks Tat-dependent protein export in E. coli; E. coli MC4100 TorA-mCherry Tat export, fluorescence; inhibition, % at 10 µM; hit rate 0.036% among 340,000;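 active means mean replicate inhibition at least 50% and at least half of replicates individually reaching 50%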;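 further: exported cargo escapes ClpAP degradation while cytoplasmic cargo is degraded and loses fluorescence; 0% = median of neutral control wells and 100% = median of NaSCN control wells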
AddAB confirm: growth loss of T4-infected E. coli expressing H. pylori AddAB, confirmed | shares compounds with AddAB inh | hit rate 64% among 880 | E. coli V3065 expressing H. pylori AddAB, T4 phage, OD; T4 phage with gene 2 nonsense mutations | AID 488942 | inhibition, % at 11.9 µM;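 active means mean inhibition above a set limit taken from the earlier primary screen, cut at about 13% in these data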;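 further: higher means less bacterial growth since AddAB block lets phage replicate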
RecBCD counter: AddAB counter-screen: growth loss of RecBCD+ E. coli infected with mutant T4 phage; shares compounds with AddAB inh; inhibition, % at 11.9 µM; AID 488955; hit rate 73% among 880; E. coli V66 + mutant T4 phage, OD growth;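 active means mean inhibition above the mean of solvent-only control wells plus 3 SD, cut at about 4% in these data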;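 further: optical density read after an 18 h incubation at 37 °C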
Bact viability: counter-screen: bacterial growth inhibition; bacterial viability, absorbance (AddAB counterscreen); AID 488956; hit rate 35% among 880; inhibition, % at 11.9 µM; shares compounds with AddAB inh; in the data active means inhibition above about 25%
Active calls of the source: *; · = not tested or not shown. This is a sample that favours compounds with a hit; in the whole collection about 0.5% have one here.

SMILES	E coli growth-1	AddAB inh	E coli growth-2	phage Ecoli inh	Tat transport	AddAB confirm	RecBCD counter	Bact viability
CC(=O)c1cccc(NC(=O)CCNS(=O)(=O)c2cccc3nonc23)c1	0.68	13*	7	5	-17	6	4.5*	5
Cc1c(C=NNC(=O)c2cc3ccccc3o2)c2ccccc2n1C	0.73	·	·	·	·	·	·	·
Nc1ccc2ncccc2c1N	0.66	-2	-5	2	4	·	·	·
O=c1oc(Nc2cccc(F)c2)nc2ccccc12	0.67	4	1	2	-7	·	·	·
O=C(Cn1ccc(C(F)(F)F)n1)Nc1cccc(S(=O)(=O)N2CCCCC2)c1	0.65	35*	24*	5	-1	-5	-1	-2
Cc1ccc(OCC(=O)c2c[nH]c3ccccc23)c([N+](=O)[O-])n1	0.64	23*	20*	7	7	46*	6.8*	42*
CC[n+]1c(/C=C/N(C)c2ccccc2)n(-c2ccccc2)c2ccc(-c3nc4ccccc4s3)cc21	0.38*	18*	35*	·	0	52*	6.7*	12
Cc1ccc(NC(=O)CSc2n[nH]c(C)c2[N+](=O)[O-])cc1	0.68	14*	7	9	-3	2	4.7*	2
Oc1ccc(N=Nc2c(O)ccc3ccccc23)cc1	0.59	13*	13*	3	-5	60*	4	17
CCOC1OC(C(=O)Nc2ccccc2)=CC(c2ccc(C(F)(F)F)cc2)C1CCCO (stereo not drawn)	0.68	·	·	·	·	·	·	·
CCc1cccc(NC(=O)CCCSc2nc3ccccc3[nH]2)c1	0.65	12*	6	5	-18	3	3	1
O=C(NCc1cccnc1)Nc1ccc(Cl)c(Cl)c1	0.59	4	2	1	-5	·	·	·
CCCC(=O)NC(c1ccc2c(c1)OCO2)c1cc(Cl)c2cccnc2c1O (stereo not drawn)	0.68	23*	24*	·	-5	21*	22*	23
O=C(Nc1ccc(Cl)c(Cl)c1)Nc1nccs1	·	0	2	4	1	·	·	·
CC1=NN(C(N)=S)C(=O)C1N=Nc1c(Br)cc(Br)cc1Br (stereo not drawn)	·	14*	14*	10	4	26*	13*	26*
O=C(Nc1ccc(C2=NCCN2)cc1)c1ccc(C(=O)Nc2ccc(C3=NCCN3)cc2)c([N+](=O)[O-])c1	·	27*	25*	10	64*	86*	29*	28*
Cn1nnnc1SCC1=C(C(=O)O)N2C(=O)[C@@H](NC(=O)[C@H](O)c3ccccc3)[C@H]2SC1	·	-2	-1	·	-9	·	·	·
COc1ccc(NC(=O)C2CC=CC3CCN(Cc4ccccc4)C(=O)C32)cc1 (stereo not drawn)	0.7	·	·	·	·	·	·	·
Nc1nn2c(-c3ccccc3)cc(=O)[nH]c2c1N=Nc1ccc(O)cc1	0.73	19*	10*	6	-1	27*	0	6
CCOC(=O)N1CCN(Cc2ccc(O)c3ncccc23)CC1	0.75	2	3	8	·	·	·	·
O=C(COc1ccccc1)NCC(c1ccco1)N1CCCCC1 (stereo not drawn)	0.6	98*	98*	2	1	3	3	0
Cn1cnc(Sc2ncnc3nc[nH]c23)c1[N+](=O)[O-]	·	26*	17*	11	6	53*	10*	33*
CCn1cc(C(=O)NCCc2ccc(Cl)cc2)c(=O)c2ccc(C)nc21	0.6	·	·	1	-14	·	·	·
CCCSc1ccc(C2N[C@@](C)(C(=O)OC)C3C(=O)N(C)C(=O)C23)cc1 (stereo partly drawn)	0.7	·	·	·	·	·	·	·
Cc1nc2sc(C(c3ccco3)N3CCN(C(c4ccccc4)c4ccccc4)CC3)c(O)n2n1 (stereo not drawn)	0.81	37*	22*	2	12	5	3	2
SMILES	E coli growth-1	AddAB inh	E coli growth-2	phage Ecoli inh	Tat transport	AddAB confirm	RecBCD counter	Bact viability
COc1ccc(-c2ccc(N(C)C)cc2)cc1C1C2C=CCC[C@@]2(C)C(=O)N1Cc1ccccc1 (stereo partly drawn)	0.69	·	·	·	·	·	·	·
Cc1ccc(C2C3C(=O)N(c4ccccc4)C(=O)C3[C@]3(C)C(=O)N(Cc4ccccc4)CC(=O)N23)o1 (stereo partly drawn)	0.67	·	·	·	·	·	·	·
CCn1cc(C(=O)NCc2cccc(F)c2)c(=O)c2cc(F)c(N3CCN(C(=O)c4ccco4)CC3)cc21	0.41*	95*	70*	4	6	98*	1	62*
C#CCOCCOCCOCCNc1nc(N2CCN(C(=O)C(CCCN=C(N)N)n3cc(C(N)C(C)CC)nn3)CC2)nc(N2CCN(C(=O)C(C(C)O)n3cc(C(N)CCCCN)nn3)CC2)n1 (stereo not drawn)	0.66	·	·	·	·	·	·	·
O=c1[nH]c(=O)n([C@H]2C[C@H](O)[C@@H](CO)O2)cc1I	·	3	4	10	13	·	·	·
O=[N+]([O-])c1ccc2c(c1)oc1ccccc12	0.72	2	0	2	5	·	·	·
O=C(Nc1oc2ccccc2c(=O)c1-c1ccccc1)c1ccco1	·	·	·	-2	·	·	·	·
CCCCOCC(O)CCc1n[nH]c(=S)n1-c1ccccc1 (stereo not drawn)	0.64	84*	27*	3	0	2	1	-1
O=C(CN1CCCc2ccccc21)N/N=C/c1c(O)ccc2ccccc12	·	15*	11*	8	-6	2	5.3*	0
CCn1cc(C(=O)NC(C)C)c(=O)c2cc(F)c(N3CCN(C(=O)c4ccco4)CC3)cc21	0.087*	89*	82*	5	9	99*	1	35*
CCOC(=O)CC1=NN(c2ccccc2)C(=O)C1=Cc1ccc(OC)cc1OC	0.67	·	·	·	·	·	·	·
CCn1cc(C(=O)NCCc2ccccc2)c(=O)c2cc(F)c(N3CCN(C)CC3)cc21	0.6	21*	13*	2	7	71*	0	22
COc1ccc(C(=O)NN=C(C)CC(=O)Nc2ccc(Cl)cn2)cc1	0.67	·	·	·	·	·	·	·
COc1ccc(Cl)cc1NS(=O)(=O)c1c(C)nc2sccn2c1=O	0.75	3	-1	3	4	·	·	·
O=C(COc1ccc(Cl)cc1[N+](=O)[O-])NC1CCCCC1	0.72	35*	20*	3	3	-3	2	-3
CC(C)Cc1ccc(CN2CCCC(NC(=O)c3ccoc3)C2)cc1 (stereo not drawn)	0.61	14*	13*	4	-4	10	5.4*	9
O=C(COC(=O)COc1ccccc1)Nc1ncc([N+](=O)[O-])s1	0.59	13*	7	2	-10	33*	5.7*	15
